For five compounds, Potency results are on record in PubChem BioAssay AID602179 (National Center for Advancing Translational Sciences (NCATS), 2012).

The campaign covered roughly 390,000 compounds. About 360 (0.092%) were called active. Entries that show only a call come without a potency. The call rests on the fitted dose curve; in most records, active means well fitted inhibition curve with a large enough effect; inconclusive means small, poorly fitted or top-dose-only effect; inactive means no such curve, though single readings can be large or run the other way. The sample as a whole holds a higher share of actives than the screen did.
Potency means the concentration at half of the fitted maximal effect.

Sequence of Isocitrate dehydrogenase [NADP] cytoplasmic (Homo sapiens) (O75874 whole entry R132H, stated change not applied, canonical isoform): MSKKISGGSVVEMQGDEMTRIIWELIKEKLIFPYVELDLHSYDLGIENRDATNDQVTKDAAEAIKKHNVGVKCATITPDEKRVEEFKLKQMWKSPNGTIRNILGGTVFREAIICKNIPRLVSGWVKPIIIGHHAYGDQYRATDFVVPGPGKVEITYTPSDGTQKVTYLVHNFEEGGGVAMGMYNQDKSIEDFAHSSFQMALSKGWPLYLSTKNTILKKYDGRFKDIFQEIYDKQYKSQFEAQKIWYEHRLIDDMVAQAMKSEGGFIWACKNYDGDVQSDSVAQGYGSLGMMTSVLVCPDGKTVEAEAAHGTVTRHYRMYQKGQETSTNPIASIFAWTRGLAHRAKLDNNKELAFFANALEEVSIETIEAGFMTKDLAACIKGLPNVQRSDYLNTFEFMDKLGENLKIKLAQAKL

The assay addresses Isocitrate dehydrogenase [NADP] cytoplasmic (Homo sapiens) (UniProt O75874). As to the kind of experiment: qHTS for Inhibitors of mutant isocitrate dehydrogenase 1 (IDH1): qHTS. Further: nearly all actives have a fitted effect of over 65% in size. The following applies: IDH1-R132H enzyme, NADPH consumption, diaphorase/resazurin fluorescence; series mostly up to 76.6 µM. From the text: Unbiased genomic sequencing for 22 glioma genomes found recurrent mutation of isocitrate dehydrogenase 1 (IDH1) on chromosome 2q33-a gene encoding the cytosolic isoform of IIDH1associated with the tricarboxylic acid cycle (TCA) that catalyzes the oxidative decarboxylation of isocitrate, yielding alpha-ketoglutarate and CO2 via NADP+ to NADPH conversion. Subsequent studies confirmed the recurrent IDH mutations in up to 70% of secondary gliomas and in 10% of AML cases. […] This in effect defines IDH1 as an oncogene, and provides an extraordinary opportunity to discover chemical probes against mutant IDH1 that may translate into much needed new therapies for glioma and AML patients. […] NIH Chemical Genomics Center [NCGC] NIH Molecular Libraries Probe Centers Network [MLPCN] MLPCN Grant: DA032129 Assay Submitter (PI): Lenny Dang, Agios Pharmaceuticals
IDH1-R132H (0.5 ug/mL) was dispensed into black, solid-bottom 1536-well plates at 3 uL/well in 20 mM Tris-HCl (pH 7.5), 150 mM NaCl, 10 mM MgCl2, 4 mM beta-ME, and 0.05% protease-free BSA. Then, 23 nL of compounds or DMSO were delivered to each well using a pin tool. A pre-read was run on the Viewlux to identify fluorescent compounds (540 nm excitation filter, 598 nm emission filter, bodipy mirror and 2 second exposure). After 30 minutes of incubation with compound, 3 uL of substrate mix were dispensed (0.016 mM NADPH, 2 mM alpha-KG, 20 mM Tris-HCl (pH 7.5), 150 mM NaCl, 10 mM MgCl2, and 0.05% protease-free BSA). Plates were spun for 1 min at 1000xg and incubated at room temperature for 80 min. Then 1.5 uL of each detection reagent component for the coupling system were added (0.12 mg/mL diaphorase and 0.072 mM resazurin, each in 20 mM Tris-HCl (pH 7.5), 150 mM NaCl, 10 mM MgCl2, and 0.05% protease-free BSA ) The protein, substrate and two detection components were maintained at 4 °C throughout the screen. Additionally, the substrate and resazurin reagents were protected from light. The plates were measured on an Envision plate reader for fluorescence signal using a 540 nm excitation filter and 590 nm emission filter with 10 flashes. 1x and 0x (no-enzyme) IDH1-R132H enzyme control were used to normalize %Activity of identified inhibitors; 0x enzyme values corresponded to 100% Activity (full inhibition), while 1x IDH1-R132H enzyme values were used to normalize 0%Activity (no inhibition). Concentration-response curves were fitted to the signals arising from the resulting fluorescence. The concentration-effect curves were then classified based on curve quality (r2), response magnitude and degree of measured activity, and compounds were subsequently categorized based on their curve class. […] Keywords: isocitrate dehydrogenase, IDH1, IDH1-R132H, MLSMR, MLPCN, NIH Roadmap, qHTS, NCGC
For orientation: qHTS replaces the single test concentration by a dilution series.
In the case of `CC(C)(C)c1ccc(S(=O)(=O)Nc2ccc(O)c(Sc3nc4ccccc4s3)c2)cc1`, the Potency is 39.8 µM (active). The entry for `Cn1c(O)c(C=NCCN2CCNCC2)c(=O)n(C)c1=O` is “inactive”; for `CCOCCc1c(O)[nH]c(=S)[nH]c1=O` it is “inactive”.

Take `O=C(Nc1ccc(Cl)cc1C(=O)c1ccccc1)c1cc(Cl)cc(Cl)c1`: the Potency entry was “inactive”. The entry for `CC(C)Oc1ccc(NC(=O)c2cc3ccccc3o2)cc1` is “inactive”.
